Assay results reported in PubChem BioAssay (NCATS).
Inconclusive results are not listed. Where a call stands in place of a potency, no number is given. Calls of active or inactive are those of the source. Calls come from the whole dose curve; as a rule, active = well fitted curve in the direction sought with a large enough effect; inconclusive = small, poorly fitted or top-dose-only effect, or another doubt; inactive = no such curve, though single readings can be large; an effect the other way counts as inactive or inconclusive.

What was measured:
[1] = target: Phospholipid hydroperoxide glutathione peroxidase GPX4 (Homo sapiens) (UniProt P36969); assay: Primary qHTS Assay for Inhibitors of Recombinant Selenoprotein Glutathione Peroxidase 4 (GPX4) (AID 1845192); note: nearly all actives have a fitted effect of over 65% in size; note: potency is the fitted concentration of half-maximal effect
Summary of the method: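 NADPH consumption followed by fluorescence at 340/450 nm, t=0 and after 15 min at room temperature. Reaction started with cumene hydroperoxide (0.5 mM final) after 30 min compound–GPX4 preincubation; final 200 nM GPX4, 100 nM GR, 1 mM GSH, 0.5 mM NADPH.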

[2] = target: Glutathione peroxidase 1 (Homo sapiens) (UniProt P07203); assay: Primary qHTS Assay for Inhibitors of Recombinant Selenoprotein Glutathione Peroxidase 1 (GPX1) (AID 1845191); note: nearly all actives have a fitted effect of over 65% in size
Summary of the method: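 NADPH consumption tracked by fluorescence at 340/450 nm between t=0 and t=15 min, room temperature. Final mix: 10 nM GPX1, 100 nM glutathione reductase, 1 mM GSH, 0.5 mM NADPH, 0.5 mM cumene hydroperoxide, 0.01% BSA; 30 min compound–enzyme preincubation.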

[3] = target: Luciferin 4-monooxygenase (Photinus pyralis) (UniProt P08659); assay: Primary firefly luciferase (FLuc) qHTS assay for identification of artifact compounds. (AID 1845220); note: nearly all actives have a fitted effect of over 60% in size
Summary of the method: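 FLuc 10 nM; luciferin 10 uM; ATP 10 uM; Tris-acetate pH 7.6, Mg-acetate 10 mM; 15 min RT preincubation; 5 min reaction; luminescence.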

[4] = Primary fluorescence-based thiol-reactive (MSTI) qHTS assay for identification of artifact compounds. (AID 1845221); note: nearly all actives have a fitted effect of over 65% in size; note: potency is the fitted concentration of half-maximal effect
Summary of the method: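 Reactivity toward the thiol probe MSTI (4 uM) is scored by fluorescence at Ex/Em 525/598 nm after 1 h at room temperature. Acetyl-MSTI and MSTI define the activity scale.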

[5] = system: Nanoluciferase (engineered Oplophorus gracilirostris luciferase); assay: Primary Nanoluciferase (NLuc) qHTS assay for identification of artifact compounds. (AID 1845222); note: potency is the fitted concentration of half-maximal effect
Summary of the method: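 NLuc from S16 cell medium (1:55) plus test compounds, 15 min, room temperature. Luminescence after Nano-Glo (1:100) addition, 5 min.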

Glutathione peroxidase 1 (Homo sapiens), sequence (P07203 whole entry, looked up): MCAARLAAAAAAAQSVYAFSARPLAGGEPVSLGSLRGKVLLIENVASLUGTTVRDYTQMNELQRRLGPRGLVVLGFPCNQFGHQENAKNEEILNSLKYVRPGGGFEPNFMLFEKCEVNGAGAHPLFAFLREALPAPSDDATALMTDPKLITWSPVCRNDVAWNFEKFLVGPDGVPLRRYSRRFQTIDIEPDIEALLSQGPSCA
Phospholipid hydroperoxide glutathione peroxidase GPX4 (Homo sapiens), sequence (P36969 whole entry, looked up): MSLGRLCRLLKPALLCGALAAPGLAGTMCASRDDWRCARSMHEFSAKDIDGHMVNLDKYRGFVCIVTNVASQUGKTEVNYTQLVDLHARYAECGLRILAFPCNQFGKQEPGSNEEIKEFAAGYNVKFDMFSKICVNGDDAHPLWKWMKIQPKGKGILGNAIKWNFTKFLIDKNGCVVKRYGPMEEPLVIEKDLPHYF

| SMILES | Potency [1] | Potency [2] | Potency [3] | Potency [4] | Potency [5] |
| --- | --- | --- | --- | --- | --- |
| O=C(O)c1cc(=O)c2c3nc4ccccc4oc-3cc(=O)c2[nH]1 | 7.94 µM (active) |  |  |  |  |
| NC(=O)c1cccc(-c2cc(O)cc(OC(=O)NC3CCCCC3)c2)c1 |  | inactive | inactive | inactive | inactive |
| O=C(CCO[C@@H]1O[C@H](CO)[C@@H](O)[C@H](O)[C@H]1O)c1ccc(O)cc1 | inactive |  | inactive | inactive | inactive |
| CC(=O)N[C@H]1CCN(c2ccc(C3=NOC(CN[S+](=O)([O-])C(C)C)C3)cc2F)C1 (stereo partly drawn) |  | inactive | inactive |  | inactive |
| Cc1ccc(C(=O)Nc2ccc(Oc3cc4cnn(C)c4cc3-c3cn[nH]c3)c(F)c2)c(=O)n1-c1ccc(F)cc1 | inactive |  | inactive | inactive | inactive |
| C#C[C@]1(O)CC[C@H]2[C@@H]3CCC4=C/C(=N/O)CC[C@@H]4[C@H]3CC[C@@]21CC |  | inactive | inactive | inactive | inactive |
| O=C1CSC2(CCN(CCCN3c4ccccc4Sc4ccc(Cl)cc43)CC2)N1 | inactive |  |  |  |  |
| N#CC1C(=O)Nc2scc(-c3ccc(-c4ccccc4O)cc3)c2C1=O (stereo not drawn) | inactive |  | inactive | inactive |  |
| C=C1C[C@@]23CC[C@@H]4[C@](C)(C(=O)O)CCC[C@@]4(C)C2=CC[C@H]1C3 | inactive |  | inactive | inactive |  |
| C[C@@H](OC(=O)/C=C/c1ccc(O)cc1)C1=C[C@]2(C=C[C@@H]3C(C(=O)O)=CO[C@@H](O[C@@H]4O[C@H](CO[C@@H]5O[C@H](CO)[C@@H](O)[C@H](O)[C@H]5O)[C@@H](O)[C@H](O)[C@H]4O)[C@@H]32)OC1=O | inactive |  | inactive | 3.98 µM (active) | inactive |
| C/C=C/C=C/C=C/C(=O)O[C@@H]1C=C(CO)C(O)(C(=O)O)[C@@]2(C)CCCC(C)(C)[C@H]12 (stereo partly drawn) |  | inactive |  | inactive | inactive |
| C[C@@H]1C/C=C/C=C\C=C\C=C\[C@H](O[C@@H]2O[C@H](C)[C@@H](O)[C@H](N)[C@@H]2O)C[C@@H]2O[C@](O)(C[C@@H](O)C[C@H]3O[C@@H]3/C=C/C(=O)O1)C[C@H](O)[C@H]2C(=O)O | inactive |  | inactive | inactive |  |
| CC(C)c1nc(N(C)S(C)(=O)=O)nc(-c2ccc(F)cc2)c1/C=C/[C@@H](O)C[C@@H](O)CC(=O)O | inactive |  | inactive | inactive | inactive |
| CCOC(=O)[C@H]1O[C@@H]1C(=O)N[C@@H](CC(C)C)C(=O)NCCC(C)C | inactive |  | inactive | inactive | inactive |
| CC(NCc1ccc(OCc2cccc(F)c2)cc1)C(N)=O (stereo not drawn) | inactive |  | inactive | inactive | inactive |
| CC[C@@]1(O)C(=O)OCc2c1cc1n(c2=O)Cc2cc3c([N+](=O)[O-])cccc3nc2-1 | 35.5 µM (active) |  |  |  |  |
| Cc1c(CN(C)C(=O)/C=C/c2cnc3c(c2)CCC(=O)N3)oc2ccccc12 | inactive |  | inactive | inactive | inactive |
| CC(C)C(=O)c1cn(CC(=O)COc2ccc(Oc3ccccc3)cc2)c2ccc(C(=O)O)cc12 |  | inactive | inactive | inactive | 6.01 µM (active) |
